This assay concerns the target Luciferin 4-monooxygenase (Photinus pyralis) (UniProt P08659). The experiment in a line: inhibition of purified Photinus pyralis luciferase – biochemical, dry powder samples, plate reader, dose response (AID 588451).

Structures are written as SMILES. Measured potencies and affinities stand elsewhere. Active and inactive are the calls of the source. How the calls were made is not given here.

Sequence of Luciferin 4-monooxygenase (Photinus pyralis) (P08659 whole entry, looked up): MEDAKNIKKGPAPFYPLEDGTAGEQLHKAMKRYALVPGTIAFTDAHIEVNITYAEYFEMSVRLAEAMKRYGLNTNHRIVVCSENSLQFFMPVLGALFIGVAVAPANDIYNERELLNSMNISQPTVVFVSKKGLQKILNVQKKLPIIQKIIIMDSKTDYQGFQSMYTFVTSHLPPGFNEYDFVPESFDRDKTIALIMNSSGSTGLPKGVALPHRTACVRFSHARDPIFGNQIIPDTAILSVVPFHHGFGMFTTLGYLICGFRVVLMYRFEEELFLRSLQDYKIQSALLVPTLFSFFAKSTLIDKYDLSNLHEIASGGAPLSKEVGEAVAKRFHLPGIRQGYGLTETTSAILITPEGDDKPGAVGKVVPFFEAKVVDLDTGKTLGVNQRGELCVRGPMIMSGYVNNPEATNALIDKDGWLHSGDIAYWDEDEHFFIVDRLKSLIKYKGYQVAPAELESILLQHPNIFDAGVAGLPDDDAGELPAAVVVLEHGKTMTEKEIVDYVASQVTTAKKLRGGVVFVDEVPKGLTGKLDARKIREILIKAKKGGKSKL

Regarding `Cc1ccc(C(=O)N/N=C/c2ccc([N+](=O)[O-])s2)cc1`, the compound was classed as inactive.

The values are drawn from PubChem BioAssay AID588451 (Broad Institute, 2011).
